This is a sample that favours compounds with a hit; in the whole collection about 12% have one here.
Pf growth 48h = Primary qHTS for delayed death inhibitors of the malarial parasite plastid, 48 hour incubation. P. falciparum luciferase growth in erythrocytes, 48 h. Potency, µM (titrated, usually from 28.7 µM), for the others: top-dose activity change, negative = inhibition, usual class: inhibitors. hit rate 5.9% among 310,000; further: on the % scale 0 is the no-effect control and ±100 the full control effect
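Luminescence readout; reporter = integrated firefly luciferase in P. falciparum. RBC culture at 2% hematocrit, 0.1% parasitemia final, 37 C/5% CO2; decreased signal taken as growth inhibition.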
SARS PLP yeast = qHTS of Yeast-based Assay for SARS-CoV PLP; S. cerevisiae expressing SARS-CoV PLpro, growth rescue; Potency, µM (titrated, usually from 32.9 µM), without a hit: at the top dose activity, positive = growth rescue, most hits filed as activators; hit rate 0.19% among 330,000; AID 485353, 2010; calls by dose curve; further: 0% is about no effect; nearly all actives have a fitted effect of over 55% in size
Sm TGR block = qHTS Assay for the Inhibitors of Schistosoma Mansoni Peroxiredoxins; Schistosoma mansoni thioredoxin glutathione reductase (TGR), Q962Y6; purified TGR, DTNB reduction, TNB absorbance 405 nm; Potency, µM (highest dose often 114 µM), without a hit: at the highest dose activity change, negative = inhibition, usual class: inhibitors; hit rate 3% among 360,000; further: on the % scale 0 is the no-effect control and ±100 the full control effect; nearly all actives have a fitted effect of over 60% in size
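Kinetic colorimetric format: TGR-catalysed, NADPH-driven DTNB reduction monitored via TNB absorbance. Enzyme dispensed at 20 nM; compound exposure 15 min at room temperature before reaction start.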
Pf growth 96h = Primary qHTS for delayed death inhibitors of the malarial parasite plastid, 96 hour incubation; P. falciparum luciferase reporter growth, 96 h; Potency, µM (titrated, usually from 28.7 µM), for the others: top-dose activity change, negative = inhibition, most hits filed as inhibitors; hit rate 6.9% among 320,000; further: on the % scale 0 is the no-effect control and ±100 the full control effect
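Infected RBCs, 2% Hct / 0.05% parasitemia final; luciferase-reporter P. falciparum; cpd 96 h, 37 C, 5% CO2; luciferase detection reagent; luminescence.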
* hit, by the source's call; ? = inconclusive; nt = no result shown. Unless noted, the call rests on the fitted dose curve; in most records, active means well fitted curve in the direction sought with a large enough effect; inconclusive means small, poorly fitted or top-dose-only effect, or another doubt; inactive means no such curve, though single readings can be large; an effect the other way counts as inactive or inconclusive. Potency means the concentration at half of the fitted maximal effect.

SMILES	Pf growth 48h	SARS PLP yeast	Sm TGR block	Pf growth 96h
CN1C[C@H](C(=O)N[C@]2(C)O[C@@]3(O)[C@@H]4CCCN4C(=O)[C@H](Cc4ccccc4)N3C2=O)C[C@@H]2c3cccc4[nH]cc(c34)C[C@H]21	7.6µM*	nt	nt	?
COCCn1cnc2c1c(=O)n(CC#N)c(=O)n2Cc1ccccc1	-21%	-1%	8%	?
Cc1ccnc(SCC(=O)N2CCN(C(c3ccccc3)c3ccccc3)CC2)n1	nt	2%	2%	15µM*
CCCCCc1nc2c(c(=O)c3ccccc3n2C)c(=O)n1Cc1ccc(OC)cc1	?	0%	4%	?
Oc1cccc[c]1[Hg][Cl]	1.1µM*	nt	nt	1.1µM*
NCC(O)CN1CCN(Cc2ccccc2)CC1 (stereo unspecified)	11%	2%	-14%	23%
O=C1[C@@H]2Cc3c([nH]c4ccccc34)CN2C(=O)CN1CCCCCO	0%	-1%	-30%	-8%
CCOc1ccc(NC(=O)Cn2c(=O)n(CCCC(=O)NC3CCN(Cc4ccccc4)CC3)c(=O)c3ccccc32)cc1	5.2µM*	0%	2%	-22%
CCn1c(SCC(=O)N2CCOCC2)nc2c(c1=O)SC(C)C2 (stereo unspecified)	-20%	-11%	3%	2.1µM*
CCCc1nn2c(=O)cc(COC(=O)c3cccs3)nc2s1	nt	nt	-8%	nt
O=C(Nc1ccc(N2CCCCCC2)cc1)c1cccc(S(=O)(=O)N2CCOCC2)c1	13µM*	5%	-33%	10µM*
CC(Cc1ccccc1Sc1ccccc1O)N(C)C (stereo unspecified)	nt	0%	-24%	3.7µM*
O=C(COc1ccc(Cl)cc1)Nc1ccc(N2CCN(C(=O)c3ccco3)CC2)cc1	?	-2%	-35%	12µM*
O=C(Nc1cccc(Cl)c1)OC1CN2CCC1CC2 (stereo unspecified)	2.9µM*	-3%	39%	1.9µM*
Cn1cnc([N+](=O)[O-])c1Oc1ccccc1	-28%	15%	35µM*	?
COC(=O)c1ccc(S(=O)(=O)N(Cc2ccccc2)Cc2ccccc2)n1C	?	0%	8%	?
COc1ccc(OC)c(Nc2nc(-c3sc(C)nc3C)cs2)c1	15µM*	-14%	-2%	-17%
CN(C)S(=O)(=O)c1ccc(Cl)c(NC(=O)CNC2(C)CCS(=O)(=O)C2)c1 (stereo unspecified)	nt	2%	nt	nt
CCC(CO)[n+]1c(C)cc(/C=C2\Sc3ccccc3N2Cc2ccccc2)cc1C (stereo unspecified)	0.37µM*	-51%	-5%	?
C/C(=N\Nc1nc(-c2ccc(C)cc2)nc2ccccc12)c1ccc([N+](=O)[O-])cc1	0%	7%	0%	2.1µM*
Cc1ccccc1N1C(=O)NC(=O)/C(=C\c2cc(Br)c(N3CCOCC3)o2)C1=O	-3%	-7%	?	?
Cc1ccc2nc(N3CCN(c4ccccc4F)CC3)c3nnnn3c2c1	nt	nt	0%	nt
COc1ccccc1C(=O)N/C(=C\c1cn(C)c2ccccc12)C(=O)N1CCCC1	?	0%	-27%	?
CCC(C)c1ccccc1NC(=O)c1cccc(-n2cnnn2)c1 (stereo unspecified)	nt	1%	nt	nt
O=C(Nc1nc2ccccc2[nH]1)c1ccc(F)cc1	-76%	3%	12%	1.5µM*
SMILES	Pf growth 48h	SARS PLP yeast	Sm TGR block	Pf growth 96h
CCC(=O)N1N=C2C3CCN(CC3)C2C1c1ccccc1 (stereo unspecified)	8%	-1%	4%	-2%
CCOC(=O)c1ccc(NC(=O)c2ccc(C)c(S(=O)(=O)N3CCOCC3)c2)cc1	nt	4%	8%	76%
O=C(O)c1ccc(CNC(=O)C2CCCN2C(=O)OCc2ccccc2)cc1 (stereo unspecified)	9%	0%	0%	25%
CCOc1ccc2oc(C(=O)N3CC(C)OC(C)C3)c(C)c2c1 (stereo unspecified)	?	10%	-6%	7.4µM*
Cn1c(SCC(=O)NC2CCS(=O)(=O)C2)nnc1-c1ccco1 (stereo unspecified)	10%	7%	-20%	5%
CCC(CC)C(=O)Nc1ccc(C(=O)OCc2cc(=O)n3nc(C4CC4)sc3n2)cc1	nt	nt	-8%	nt
C#CCOCCOCCOCCNc1nc(N2CCN(C(=O)[C@H]([C@@H](C)O)n3cc(CCCCN)nn3)CC2)nc(N2CCN(C(=O)[C@H](Cc3ccc(O)cc3)n3cc(CCO)nn3)CC2)n1	17%	7%	-12%	-26%
Cc1ccc(-n2c(CNc3cccc(Cl)c3)n[nH]c2=S)cc1	8.3µM*	-1%	15%	81%
COC(=O)c1ccc(-n2c(C)nc(=O)c(-c3ccccc3)c2C)cc1	?	7%	-28%	-9%
COc1cccc(NC(=O)CSc2ccc(-c3ccco3)nn2)c1	-4%	-7%	40µM*	-26%
Cc1oc(-c2ccccc2Cl)nc1CN(Cc1ccccn1)C[C@@H]1CCC(=O)N1	8%	0%	-35%	?
O=C(CCCSc1ccc(Cl)cc1)Nc1cc(S(=O)(=O)N2CCOCC2)ccc1O	?	9%	0%	8.3µM*
CCc1cc(=O)oc2cc(C)cc(OC(C)C(=O)NCc3ccccn3)c12 (stereo unspecified)	3.7µM*	4%	4%	2.1µM*
COc1ccc(OC)c(S(=O)(=O)N2CCC(C(=O)NC3CC3)CC2)c1	4%	0%	1%	30%
Cc1nc(N2CCOCC2)c2c(C(=O)N3CCN(c4ccccc4F)CC3)c(C)oc2n1	nt	nt	3%	nt
COC(=O)c1sc(S(=O)(=O)N2CCCCC2)c(C(=O)OC)c1C	?	-4%	-23%	-10%
CCC(=O)NC(c1ccc([N+](=O)[O-])cc1)c1c(O)ccc2ccccc12 (stereo unspecified)	4.1µM*	-3%	-21%	?
CC(C)C[C@H]1C(=O)N2CCCC2[C@]2(O)O[C@](NC(=O)[C@@H]3C=C4c5cccc6[nH]c(Br)c(c56)C[C@H]4N(C)C3)(C(C)C)C(=O)N12 (stereo partly specified)	3.4µM*	nt	nt	?
CC(Nc1nc(-c2ccccc2)nc2ccccc12)c1ccccc1 (stereo unspecified)	?	-23%	11%	0%
Cc1ccc(S(=O)(=O)Cc2ccc(C(=O)NCCc3ccc(Cl)cc3)o2)cc1	nt	nt	6%	nt
Cc1ccc(OCC(=O)NC2CCCC2)c(C)c1	36%	-1%	-26%	0.93µM*
CS(=O)(=O)c1ccc(Cl)c(NC(=O)CSc2nc3ccccc3c(=O)n2CCCN2CCOCC2)c1	?	-10%	-5%	7.4µM*
O=C(CSc1n[nH]c(-c2ccccc2)n1)N1CCN(c2ccccc2F)CC1	nt	nt	0%	nt
CCOC(=O)Cc1csc(NC(=O)c2ccc(Br)cc2)n1	21%	-12%	-48%	14%
O=C(CSc1nc2ccccc2c(=O)n1-c1ccc(F)cc1)Nc1cc(S(=O)(=O)N2CCOCC2)ccc1Cl	6.6µM*	5%	0%	3.7µM*

Bioassay records (PubChem BioAssay)
